According to PubChem BioAssay AID1159580 (chemical genetic matrix, 2015):
Among all 5,500 compounds or so, about 2,000 (36%) were called active. About 18% were inconclusive and are not listed. Rule as the data show it: active = normalized growth mostly below about 0.91 (no sharp cut-off); inconclusive = no clear call, values can overlap the other calls; inactive = mostly above about 0.92. The list shows a part of the results.

Assay: chemical genetic growth profiling, strain panel (AID 1159580);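 also: tested at 20 µM; growth read once vehicle control cultures reached saturation at 30 °C; 1 = growth at the plate median or of vehicle wells; lower values mean less growth of the strain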
Conditions: growth OD

Measured: normalized growth

CCC(=O)Nc1ccc(Cl)c(Cl)c1
inactive: S. cerevisiae deletion strains, locus YJR043C, strain POL32, hits give low values 0.931 | S. cerevisiae deletion strains, locus YJR075W, strain HOC1, hits give low values 0.965 | S. cerevisiae deletion strains, locus YKL009W, strain mrt4, hits give low values 0.976 | S. cerevisiae deletion strains, locus YKL068W, hits give low values 0.999 | S. cerevisiae deletion strains, locus YKL085W, strain MDH1 (second series), hits give low values 0.999 | S. cerevisiae deletion strains, locus YKL085W, strain MDH1, hits give low values 0.999 | S. cerevisiae deletion strains, locus YKL160W, strain elf1, hits give low values 0.984 | S. cerevisiae deletion strains, locus YKL190W, strain CNB1, hits give low values 1 | S. cerevisiae deletion strains, locus YKR001C, strain vps1, hits give low values 0.973 | S. cerevisiae deletion strains, locus YKR026C, strain gcn3, hits give low values 1 | S. cerevisiae deletion strains, locus YKR091W, strain srl3, hits give low values 0.982 | S. cerevisiae deletion strains, locus YLL001W, strain dnm1, hits give low values 0.99 | S. cerevisiae deletion strains, locus YLL026W, hits give low values 0.989 | S. cerevisiae deletion strains, locus YLL041C, strain sdh2, hits give low values 0.996 | S. cerevisiae deletion strains, locus YLR027C, strain aat2, hits give low values 1 | S. cerevisiae deletion strains, locus YLR039C, strain RIC1, hits give low values 1.02 | S. cerevisiae deletion strains, locus YLR058C, strain SHM2, hits give low values 1 | S. cerevisiae deletion strains, locus YLR102C, strain apc9, hits give low values 1 | S. cerevisiae deletion strains, locus YLR221C, strain rsa3, hits give low values 0.986 | S. cerevisiae deletion strains, locus YLR258W, strain gsy2, hits give low values 0.996 | S. cerevisiae deletion strains, locus YLR262C, strain YPT6 (second series), hits give low values 1 | S. cerevisiae deletion strains, locus YLR262C, strain YPT6, hits give low values 0.978 | S. cerevisiae deletion strains, locus YLR268W, strain sec22, hits give low values 0.982 | S. cerevisiae deletion strains, locus YLR320W, strain mms22, hits give low values 0.969 | S. cerevisiae deletion strains, locus YLR330W, strain CHS5, hits give low values 0.995 | S. cerevisiae deletion strains, locus YLR342W, strain FKS1 (second series), hits give low values 0.981 | S. cerevisiae deletion strains, locus YLR342W, strain FKS1, hits give low values 0.973 | S. cerevisiae deletion strains, locus YLR357W, strain rsc2, hits give low values 0.952 | S. cerevisiae deletion strains, locus YLR370C, strain arc18, hits give low values 0.985 | S. cerevisiae deletion strains, locus YLR371W, strain rom2, hits give low values 1.01 | S. cerevisiae deletion strains, locus YLR384C, strain iki3, hits give low values 1.01 | S. cerevisiae deletion strains, locus YLR418C, strain cdc73, hits give low values 0.866 | S. cerevisiae deletion strains, locus YML016C, strain PPZ1, hits give low values 0.997 | S. cerevisiae deletion strains, locus YML032C, strain rad52, hits give low values 1 | S. cerevisiae deletion strains, locus YML120C, strain ndi1, hits give low values 1 | S. cerevisiae deletion strains, locus YML124C, strain tub3, hits give low values 1 | S. cerevisiae deletion strains, locus YMR058W, strain fet3, hits give low values 0.993 | S. cerevisiae deletion strains, locus YMR078C, strain ctf18, hits give low values 1 | S. cerevisiae deletion strains, locus YMR125W, strain sto1, hits give low values 0.98 | S. cerevisiae deletion strains, locus YMR129W, hits give low values 0.98 | S. cerevisiae deletion strains, locus YMR205C, strain PFK2, hits give low values 0.958 | S. cerevisiae deletion strains, locus YMR223W, strain ubp8, hits give low values 1 | S. cerevisiae deletion strains, locus YMR231W, strain pep5, hits give low values 0.997 | S. cerevisiae deletion strains, locus YMR263W, strain SAP30, hits give low values 0.986 | S. cerevisiae deletion strains, locus YMR307W, strain GAS1, hits give low values 0.843 | S. cerevisiae deletion strains, locus YNL067W, strain RPL9B, hits give low values 0.965 | S. cerevisiae deletion strains, locus YNL071W, strain lat1, hits give low values 0.987 | S. cerevisiae deletion strains, locus YNL128W, strain TEP1, hits give low values 0.988 | S. cerevisiae deletion strains, locus YNL153C, strain GIM3, hits give low values 0.988 | S. cerevisiae deletion strains, locus YNL209W, strain ssb2, hits give low values 0.988 | S. cerevisiae deletion strains, locus YNL233W, strain BNI4, hits give low values 0.976 | S. cerevisiae deletion strains, locus YNL248C, strain rpa49, hits give low values 0.991 | S. cerevisiae deletion strains, locus YNL250W, strain rad50, hits give low values 1.01 | S. cerevisiae deletion strains, locus YNL271C, strain bni1, hits give low values 1.01 | S. cerevisiae deletion strains, locus YNL298W, strain CLA4, hits give low values 0.995 | S. cerevisiae deletion strains, locus YNL307C, strain MCK1, hits give low values 0.992 | S. cerevisiae deletion strains, locus YNL322C, strain KRE1 (second series), hits give low values 0.987 | S. cerevisiae deletion strains, locus YNL322C, strain KRE1, hits give low values 0.995 | S. cerevisiae deletion strains, locus YNR049C, strain mso1, hits give low values 0.994 | S. cerevisiae deletion strains, locus YNR052C, strain pop2, hits give low values 1.02 | S. cerevisiae deletion strains, locus YOL006C, strain TOP1, hits give low values 0.885 | S. cerevisiae deletion strains, locus YOL012C, strain htz1 0.818 | S. cerevisiae deletion strains, locus YOL147C, strain pex11, hits give low values 0.999 | S. cerevisiae deletion strains, locus YOR001W, strain rrp6, hits give low values 0.994 | S. cerevisiae deletion strains, locus YOR061W, strain CKA2, hits give low values 0.997 | S. cerevisiae deletion strains, locus YOR069W, strain VPS5, hits give low values 1.01 | S. cerevisiae deletion strains, locus YOR070C, strain gyp1, hits give low values 0.998 | S. cerevisiae deletion strains, locus YOR080W, strain dia2, hits give low values 0.956 | S. cerevisiae deletion strains, locus YOR083W, strain WHI5, hits give low values 0.994 | S. cerevisiae deletion strains, locus YOR106W, strain vam3, hits give low values 0.988 | S. cerevisiae deletion strains, locus YOR136W, strain idh2, hits give low values 0.998 | S. cerevisiae deletion strains, locus YOR144C, strain elg1, hits give low values 0.995 | S. cerevisiae deletion strains, locus YOR184W, strain ser1, hits give low values 0.977 | S. cerevisiae deletion strains, locus YOR265W, strain rbl2, hits give low values 0.995 | S. cerevisiae deletion strains, locus YOR270C, strain vph1, hits give low values 0.992 | S. cerevisiae deletion strains, locus YOR290C, strain snf2, hits give low values 0.988 | S. cerevisiae deletion strains, locus YOR316C, strain cot1, hits give low values 1.01 | S. cerevisiae deletion strains, locus YPL051W, strain arl3, hits give low values 0.994 | S. cerevisiae deletion strains, locus YPL055C, strain LGE1, hits give low values 0.904 | S. cerevisiae deletion strains, locus YPL078C, strain atp4, hits give low values 0.988 | S. cerevisiae deletion strains, locus YPL106C, strain sse1, hits give low values 0.952 | S. cerevisiae deletion strains, locus YPL240C, strain hsp82, hits give low values 0.968 | S. cerevisiae deletion strains, locus YPL241C, strain CIN2, hits give low values 0.993 | S. cerevisiae deletion strains, locus YPR119W, strain clb2, hits give low values 1 | S. cerevisiae deletion strains, locus YPR141C, strain kar3, hits give low values 1.01 | S. cerevisiae deletion strains, locus YPR163C, strain tif3, hits give low values 0.997 | S. cerevisiae deletion strains, locus YPR167C, strain met16, hits give low values 1 | S. cerevisiae deletion strains, strain wtn01, hits give low values 1 | S. cerevisiae strains, strain wild type, hits give low values 0.994
